In PubChem BioAssay:

Test: small-molecule microarray binders of probe aDKK1, primary screen, biochemical, biotinylated probe, 635/667 nm fluorescence (AID 1099);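 note: score merges 667nm spot fluorescence with signal to noise across triplicate slides; reference of the scale not given here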
Details: higher = more signal

| SMILES | composite z-score |
| --- | --- |
| COc1cc2c(cc1O)C(c1ccc(CN3CCCC3)cc1)N(Cc1cc3c(cc1Br)OCO3)CC2 (stereo unspecified) | -0.106 |
| CCCC[C@@H]1C[C@H]1[C@@H](NC(=O)c1cccs1)c1ccccc1C(F)(F)F | 0.445 |
| CCOC(=O)C1=C[C@@H](c2ccccc2)N(S(=O)(=O)c2ccc(C)cc2)[C@H]1c1ccc(OC)cc1 | 1.16 |
| C=CCC(OC(C)=O)[C@@H]1[C@@H](N(Cc2ccc(-c3cccc(C(F)(F)F)c3)o2)C(=O)Cc2ccc(OC)cc2)c2cc(OCCCO)ccc2N1C(=O)c1ccc(-c2ccccc2)cc1 (stereo partly specified) | -0.0755 |
| C=CC[C@@H](OC(=O)Nc1ccc(SC)cc1)c1ccc(O)c(F)c1 | 0.0488 |
| CCCCC=C[C@@H](NC(=O)OCc1ccccc1Cl)c1ccccc1 | 1.53 |
| C=CCC(OC(C)=O)[C@@H]1[C@@H](N(Cc2cccc3ccccc23)C(=O)Cc2ccc(OC)cc2)c2cc(OCCCO)ccc2N1C(=O)c1ccc(-c2ccccc2)cc1 (stereo partly specified) | 0.0699 |
| CCCC=C(CCC)[C@@H](NP(=O)(c1ccccc1)c1ccccc1)c1ccc(-c2ccccc2)cc1 | 0.719 |
| COCCCNC(=O)[C@@]1(CCC(=O)OC(C)(C)C)N=C(c2ccc(OCCCO)cc2)O[C@H]1c1ccccc1N=[N+]=[N-] | 1.36 |
| O=C(Cc1ccccc1)[C@H]1C2C=CCCC(c3ccccc3)=C2CN1Cc1ccccc1 (stereo partly specified) | -0.138 |
| COC(=O)[C@@]1(Cc2ccc(F)cc2)[C@H]2c3cc(C(=O)N4CCCC4)n(Cc4ccc(C)c(F)c4F)c3C[C@H]2CN1C(=O)c1ccccc1 | 0.902 |
| COc1ccc(C#Cc2ccc3c(c2)[C@]2(C(=O)N3)[C@H](C(=O)O)[C@H]3C(=O)O[C@H](c4ccccc4)[C@H](c4ccccc4)N3[C@@H]2c2ccc(O)cc2)cc1 | 0.734 |
| CCC#CCN(Cc1ccccc1Br)[C@H](/C=C/C1CC1)[C@@H](O)Cc1ccccc1 | 0.0547 |
| COC(=O)[C@@]1(Cc2ccccc2)[C@H]2c3cc(C(=O)N(C)C)n(Cc4ccc(C)o4)c3C[C@H]2CN1C(=O)c1ccccc1 | 2.33 |
| CC(C)NC(=O)[C@@]1(C)c2ccccc2C(=O)N(Cc2ccc(OC(F)(F)F)cc2)[C@H]1c1ccc(CO)cc1 | -0.0863 |
| COc1ccc([Si](C)(C)[C@@H]2[C@@H](CC(=O)N3CCC[C@H]3CO)O[C@]3(C(=O)N(Cc4cccc(N5C(=O)COc6ccccc65)c4)c4ccccc43)[C@H]2C)cc1 | -0.0948 |

| SMILES | composite z-score |
| --- | --- |
| CCCC[C@@H](O)C1=C(COC)C[C@H]2C(=O)N(C)C(=O)[C@H]2[C@H]1CO | -0.491 |
| COc1ccc([Si](C)(C)[C@@H]2[C@@H](CC(=O)N(CCO)Cc3ccccc3)O[C@]3(C(=O)N(Cc4cccc(N5CCCCC5=O)c4)c4ccccc43)[C@H]2C)cc1 | -0.0247 |
| COc1ccc(CCNC(=O)[C@@]2(Sc3ccc(C)cc3)CC(=O)N(Cc3ccccc3C(F)(F)F)[C@@H]2c2ccc(CO)cc2I)cc1 | -0.0552 |
| [N-]=[N+]=Nc1ccccc1[C@@H]1OC(c2ccc(OCCCO)cc2)=N[C@]1(Cc1ccccc1)C(=O)N1CCCCC1 | 0.374 |
| Cc1ccc(S[C@]2(C(=O)NCc3ccccc3)CC(=O)N(C3CCCCC3)[C@@H]2c2ccc(CO)cc2I)cc1 | -0.0018 |
| COc1ccc([Si](C)(C)[C@H]2[C@H](CC(=O)N(CCO)Cc3ccccc3)O[C@@]3(C(=O)N(C)c4c(Br)cc(C)cc43)[C@@H]2C)cc1 | -0.0876 |
| [N-]=[N+]=Nc1ccccc1[C@@H]1OC(c2ccc(OCCCO)cc2)=N[C@]1(Cc1ccccc1)C(=O)O | 0.973 |
| CCCC1(C(=O)OC)C=C2C(=C(C)C(=O)C2C)CN1 (stereo unspecified) | 0.719 |
| COCC(=C=CC[C@H](O)c1ccccc1OCCO)C[C@H](O)c1ccccn1 | -0.201 |
| Oc1ccc2cc[n+](Cc3cc4c(cc3Br)OCO4)cc2c1 | 0.144 |
| CC(C)[Si]1(C(C)C)OCc2cc(C3CC3)nc(-c3ccc(Oc4ccccc4)cc3)c21 | 0.15 |
| [N-]=[N+]=Nc1ccccc1C[C@]1(C(=O)N2CCOCC2)COC(c2ccc(OCCCO)cc2)=N1 | 0.399 |
| [N-]=[N+]=Nc1ccccc1C[C@@]1(C(=O)NCCN2CCOCC2)N=C(c2ccc(OCCCO)cc2)O[C@@H]1c1ccccc1N=[N+]=[N-] | 0.664 |
| CCCCC(CC)C(O)C1C=CC2C(=O)N(C)C(=O)C2N1Nc1ccccc1 (stereo unspecified) | 0.559 |
| O=C1N(CCS(=O)(=O)c2ccccc2)c2ccccc2[C@H]2OC(c3ccc(OCCCO)cc3)=N[C@@]12Cc1ccccc1 | 1.1 |
